Assay results as given in the OligoGym collection.
Also: reference of the scale not given here.

Each sequence was assayed against ANXA5 (assay: pooled miR-30 sensor sort-seq; sequence = guide strand). Conditions: shRNA.
Sequence TTCTTCTTCATAAACTTGTTTG has a sensor-assay potency score (higher = more potent) of -0.985. Work on TTTCACAACAGCAAGGAGTAGT yielded a sensor-assay potency score (higher = more potent) of -0.0711. TTAATTTTTCAAATTTTCCAGT showed a sensor-assay potency score (higher = more potent) of 0.274. In the case of TTCAACTTGAGCTTCATCAATT, the sensor-assay potency score (higher = more potent) is reported as -0.586. TAATCTTTTGAATACAATCATC was tested, and the sensor-assay potency score (higher = more potent) was -1.12. AACAGATCAATCTCACTCCTGG gave a sensor-assay potency score (higher = more potent) of -0.0547. TTCTTCCTAAACTCCTTCCTGA showed a sensor-assay potency score (higher = more potent) of -0.49. In the case of TTCTGATTTCAGGTCATCCAGA, the sensor-assay potency score (higher = more potent) is reported as -0.946. TAAACTTAGTAACATTAAGTAC was tested, and the sensor-assay potency score (higher = more potent) was -0.822. In the case of TCAAATGAGACACACTTCGTGT, the sensor-assay potency score (higher = more potent) is reported as -0.219. In the case of TAGATTTCACAACAGCAAGGAG, the sensor-assay potency score (higher = more potent) is reported as -0.538. For TTTCATTTGTTCCAGCTCCCTT, the sensor-assay potency score (higher = more potent) was -0.639. In the case of TTTCTGTCAGTACTTTTTCATT, the sensor-assay potency score (higher = more potent) is reported as -1.52. Work on TTCGAATAGATTTCACAACAGC yielded a sensor-assay potency score (higher = more potent) of -0.293. TACACTTTAGTACTACAGCAGT showed a sensor-assay potency score (higher = more potent) of -0.815. TAAATTGCCAGAAGTCTCGCGG showed a sensor-assay potency score (higher = more potent) of 0.467. Sequence TTTAGTTGCGAACTTCACTAAT has a sensor-assay potency score (higher = more potent) of -0.975. For TAGCATAATAGAGGGTCTCTGC, the sensor-assay potency score (higher = more potent) was -0.439. With TTCTTCTATGACGTGTATGTGT the sensor-assay potency score (higher = more potent) was -0.0894. With TTGAAATCCTGATATAGTCATG the sensor-assay potency score (higher = more potent) was -1.04. TTCATAAGCATCATAAAGCCGA was tested, and the sensor-assay potency score (higher = more potent) was -0.311.
